# Assay results taken from ChEMBL document CHEMBL4513216, “Probing the Open Global Health Chemical Diversity Library for Multistage-Active Starting Points for Next-Generation Antimalarials” (ACS Infect Dis, 2020).
# Out of some 69,000 compounds screened, about 8,600 (12%) showed an effect of 50% or more. Only a selection was taken, and strong results are over-represented in it overall.
# Test system: Plasmodium berghei
# Experiment: Screen against P. berghei liver stage (PbLuc), transformed with Luciferase, at 10uM
# Assay type: functional, HepG2
# Conditions: tested at 10 uM
row,Structure (SMILES),INHIBITION [%]
1,Cc1cnn(CC2CCN(CC(O)COc3ccc(F)cc3)CC2)c1 (configuration not stated),56.1
2,NS(=O)(=O)CCN(CCc1cccc(F)c1)C1CCCC1,36.3
3,Cc1cc(NCc2ccc(CS(N)(=O)=O)cc2)nc(C)n1,11.8
4,CN(C)C(=O)N1CCC2(CC1)C(c1cnn(C)c1)CC(=O)N2C (configuration not stated),39.2
5,CS(=O)(=O)N1CCC2(CC1)CC(CC(=O)NC1CC1)c1ccccc12 (configuration not stated),37
6,Cc1cccc(C)c1OCC(=O)NS(=O)(=O)c1c(C)noc1C,-55.8
7,COc1cccc(-c2cc(NCc3cscn3)n(C)n2)c1,-40.5
8,O=C(c1cc2c(s1)CCC2)N1CCCC1Cn1cccn1 (configuration not stated),-18.8
9,Cc1[nH]n(C)c2nc(=O)cc(C(F)(F)C(F)(F)F)c1-2,76.3
10,NCc1n[nH]c(-c2ccc(Br)cc2)n1,-34.4
11,O=C(Nc1ccc(Cl)cn1)c1nn(C2CCS(=O)(=O)C2)c2c1CCCC2 (configuration not stated),83.9
12,COCC(C)NC(=O)N1CCN(S(C)(=O)=O)CC1 (configuration not stated),5.91
13,CCC(=O)Nc1cc(Br)cnc1OCC(F)(F)F,67.1
14,COCCNCc1cc2c(C)cc(C)cc2n2c(=O)n(C)nc12,48.6
15,CC(NCCCN1CCCN(C)CC1)C(C)(C)C (configuration not stated),26
16,CNC(=O)CN1CCOCC2(CCCN(Cc3ccoc3)C2)C1 (configuration not stated),-2.35
17,COCC(=O)N1CCc2nc(C(=O)N(C)C)sc2CC1,-6.46
18,Cc1cc(C)n(Cc2cccc(C(=O)N(CCC#N)CCC#N)c2)n1,56
19,COc1cccc(C(=O)N2CCc3c(nc(N)[nH]c3=O)C2)c1C,21.8
20,COc1c(C(=O)NCc2cccnc2)nnn1Cc1ccccc1,2.69
21,CC(=O)N1CCC(NC(=O)N(C)Cc2c(C)noc2C)CC1,-35.61
22,CN(C)C(=O)c1cn[nH]c1C1(C)CCCN(Cc2ccccn2)C1 (configuration not stated),40
23,OC1CCN(c2ccc(CNc3nc4ccccc4s3)cc2F)CC1,59.4

row,Structure (SMILES),INHIBITION [%]
1,CCC(C)Nc1ccc2c(c1)C1(CCOCC1)C(=O)N2c1ccccc1 (configuration not stated),10.5
2,CCC[C@H]1CN(c2nccc(OC)n2)C[C@@H]1NS(=O)(=O)N(C)C,56.6
3,COc1ccc(F)c(CN2CCCC3(CCN(C4CCOCC4)C3)C2)c1 (configuration not stated),77.8
4,CCOc1nc2cnccc2n(CC(=O)NCc2ccc(C)cc2)c1=O,53.1
5,COc1cccc(CN2C[C@@H]3COC[C@]3(COCc3ccncc3)C2)c1,28.4
6,CC(C)CN1CCCn2nc(CNC(=O)CCN)cc2C1,16.6
7,Cc1cnn(CCNCc2csc(-c3ccccc3)n2)c1,34.75
8,CCn1c(CN(C)C(=O)c2ccc(O)nc2)nc2ccccc21,-82.4
9,CC(NC(=O)CNS(C)(=O)=O)c1ccccc1Oc1ccccc1 (configuration not stated),37.1
10,Cc1cnc(NC(=O)c2ccc(-n3ncc(C#N)c3N)cc2)s1,47.3
11,Cc1cc2c(=O)n3c(nc2s1)CCN(Cc1c[nH]cn1)CC3,23.2
12,CC(=O)c1cccc(S(=O)(=O)NCc2cccnc2N(C)C)c1,42
13,Cc1cc(C)n(CC2CN(Cc3cccc(C#N)c3)CCO2)n1 (configuration not stated),-8.11
14,CC(Cn1cccn1)NCc1ccc(OCc2ccncc2)cc1 (configuration not stated),56.4
15,COc1ccccc1-c1noc(CNc2ccc(F)cc2OCCO)n1,13.7
16,Cc1nnc(SCC(=O)NCc2ccc3c(c2)CCC(=O)N3)n1C,58.2
17,CC[C@@H]1N(Cc2ccc(C)s2)CCC[C@]12CCC(=O)N2C,-24.5
18,CCc1ncc2c(n1)CN(Cc1nc(-c3ccoc3)no1)CC2,27.8
19,Cn1ccc(C(=O)N2CCC3(CC2)CC(Nc2cnccn2)CO3)n1 (configuration not stated),-4.26
20,Cc1ccnn1CCC(=O)N1CCCC2(C1)NC(=O)c1ccccc1O2 (configuration not stated),-2.2
21,COc1ccc(-c2cc3nn(CC(N)=O)c(=O)n3c(C)n2)cc1,14.3
22,CC(C)(NCC(=O)NCC1CC1)c1ccc2c(c1)OCCO2,-36.3
23,Cc1ccc(NS(=O)(=O)c2cccc(C#N)c2)c(CN(C)C)c1,-0.613

row,Structure (SMILES),INHIBITION [%]
1,COC(=O)CNC(=O)N1CCN(c2nc3ccccc3n2C)CC1,10.7
2,O=C(O)[C@@H]1CN(C(=O)c2ccc(O)cc2)C[C@H]1c1cccc(F)c1,-19.5
3,Cc1csc(CN2C[C@H](NC(=O)C3CCOCC3)[C@@H](C(C)C)C2)n1,42.5
4,CCCC(=O)Nc1cccc([C@H]2C[C@@H](NC(C)=O)CCO2)c1,33.85
5,NC(=O)c1ccc(N2CCCCC2)c(NC(=O)c2ccc(F)cc2Cl)c1,73.2
6,COc1cc(NC(=O)N2CCCC2c2nncn2C)ccc1Br (configuration not stated),55.6
7,COc1ccc(CNc2cc3[nH]c(O)nc3cc2C)cc1,29.1
8,Cc1nn(C)c2c(=O)n(C(C)C)c(NCC3CCCO3)nc12 (configuration not stated),3.58
9,CC(=O)N1CCC1c1cc(NC2CCOCC2)nc(C)n1 (configuration not stated),11.65
10,O=C(Cc1csc(-c2ccccc2F)n1)NCc1ccc(C(=O)O)cc1,2.61
11,CC(=O)N1CCc2cc(Cl)cc(Cl)c2C1,37.7
12,CS(=O)(=O)NCc1cn2c(n1)CN(Cc1cccnc1)CC2,-12.2
13,CN(C)CCO[C@H]1CN(C(=O)c2cscn2)[C@@H]2COC[C@H]12,-16.1
14,CCOC(=O)N1CCN(c2nc(CCN)nc3sc(C)c(C)c23)CC1,90.7
15,CCc1cc(-c2cc[nH]n2)nc(N2CCCC2)n1,14.6
16,Cc1ccccc1-n1cc(C2=CCN(CCn3cc[nH]c3=O)CC2)cn1,69.4
17,COc1ncc(CN2CC[C@@](C)(O)[C@H](Oc3cccc(F)c3)C2)cn1,37.9
18,CC(C)N(C)Cc1cnc2n1CCN(Cc1cccc(F)c1)C2,-22.1
19,Cc1ccccc1C(=O)N1C[C@@H]2COC[C@]2(COCc2cccnc2)C1,1.9
20,CCN1CCC(NC(=O)CN2CCc3c(nc(C4CC4)n3C)C2)CC1,24.8
21,COc1ccc(/C=C/CN2C[C@@H]3CC[C@H]2CN(S(=O)(=O)N(C)C)C3)cc1,38.6
22,COC[C@@]12CCO[C@@H]1CCN(C(=O)c1ccc(F)c(F)c1)C2,-30.6
23,CNS(=O)(=O)c1ccc(CNC(=O)N(CC(C)C)C(C)C)cc1,31.2

row,Structure (SMILES),INHIBITION [%]
1,CN(C)CC(=O)N1CCc2ncnc(-c3ccsc3)c2CC1,70.4
2,Cc1ccc(N2C[C@@H](CN3CCOCC3)[C@@H](CO)C2)nn1,20.4
3,c1ccc(N2CC[C@@H]3CN(Cc4ccncc4)CCO[C@@H]3C2)cc1,65.1
4,CCCn1cnc2c(cnn2-c2cccc(C)c2C)c1=O,-70.6
5,Cn1cccc1C(=O)NC[C@]12COC[C@H]1CN(Cc1nccs1)C2,-30.6
6,CCOc1ncccc1NC(=O)NC1CCCN(S(C)(=O)=O)C1 (configuration not stated),-2.19
7,Cc1nc(C(=O)N2CCCC(c3cccc(-n4ccnc4)n3)C2)co1 (configuration not stated),29.6
8,c1ccc(COC[C@]23COC[C@H]2CN(c2ncccn2)C3)nc1,53
9,COCC1c2nnn(CC3CC3)c2CCN1Cc1ccncc1 (configuration not stated),4.68
10,CC[C@@H]1N(Cc2ccncc2)CCC[C@]12CCC(=O)N2CCOC,25.3
11,Cc1cc(CN2CCOC(CN(C)C)C2)no1 (configuration not stated),53.8
12,Cn1cc(CN2CC[C@]3(C[C@H](OCc4ccccn4)CO3)C2)cn1,69.6
13,COc1cc(C2CC(=O)Nc3c2cnn3C)ccc1O (configuration not stated),10.9
14,COc1ccc(C(O)CNC(=O)NCc2nc(C)cs2)cc1 (configuration not stated),9.14
15,Cn1nc(Br)c2c(NCCS(N)(=O)=O)ncnc21,36.4
16,COc1ccc(OCc2cc(C(=O)N3CCCCO3)n[nH]2)c(Cl)c1,-9.42
17,COCC(=O)N1CCCCC1c1ccnc(Nc2ncc(C)s2)n1 (configuration not stated),48.4
18,CCc1ncncc1C(=O)N1CCCN(Cc2ccccc2C)CC1,19.6
19,Cc1cccc(C)c1OCC(=O)NC(C)c1nnc2n1CCC2 (configuration not stated),-29.2
20,O=C(Cc1cccc(F)c1)NC1CCCc2cn[nH]c21 (configuration not stated),18.7
21,CCS(=O)(=O)CC(=O)Nc1ccccc1N1CCc2ccccc21,63.3
22,CN(Cc1ccncc1)C(=O)NCc1nnc2n1CCCCC2,-4.94
23,O=C(Cc1ccc2c(c1)CCC2)NCCNc1ncccn1,45.9

row,Structure (SMILES),INHIBITION [%]
1,CCc1nc(C2CCCN2C(=O)c2cc(C3CC3)[nH]n2)no1 (configuration not stated),9.32
2,CC(C)(C)c1cc(NC(=O)C2CCCO2)n(-c2ccccn2)n1 (configuration not stated),52.5
3,CC(NCC(N)=O)c1c(F)cccc1Cl (configuration not stated),67.1
4,O=C(NCc1nncn1C1CC1)c1ccccc1OCC1CC1,25.6
5,Cn1cc(CN(CC2(O)CNCCOC2)C2CCCCC2)cn1 (configuration not stated),38.5
6,O=C(NS(=O)(=O)c1cc(Cl)ccc1Cl)c1cccc2c1OCCO2,-31.3
7,CN(Cc1ncc[nH]1)C(=O)C(C)(C)NC(=O)c1cccs1,9.79
8,CNc1cncc(C2CCCN2C(=O)CCn2ccnc2C(C)C)n1 (configuration not stated),21.685
9,Cc1ncc(CO)c(CN2CCCC2c2nc3c(C)cccc3[nH]2)c1O (configuration not stated),-125
10,c1ccc2oc(C3CCN(Cc4ncon4)CC3)nc2c1,15.2
11,CN(C)S(=O)(=O)N1CCCC(c2cccc(Cc3ccc(F)cc3)n2)C1 (configuration not stated),96
12,CC(C)Cn1cc(NC(=O)N2CCCC2)cn1,-37.8
13,Cc1ccc(CN2CC[C@@H]3[C@@H](CO[C@H]3CN3CCN(C)CC3)C2)s1,-35.9
14,Cc1cccnc1N1CCN(Cc2cc(O)c3cccc(F)c3n2)CC1,18.6
15,COCC(=O)N1C[C@@H](OCc2ccncc2)[C@@H]2OCCC[C@@H]21,35.8
16,Cc1cnn(CCNCc2cc(C#N)ccc2F)c1,34.15
17,CN(C)C(=O)[C@H]1C[C@H]2OCC[C@H]2N(Cc2ccc3c(c2)OCO3)C1,28.7
18,O=S(=O)(CC1CCCCO1)Nc1cnn(Cc2ccccc2)c1 (configuration not stated),33.7
19,CN(C)CCN1CCC2(CCN(C(=O)c3ccc(F)cc3)CC2)C1=O,56.6
20,CCN1CCC2(CCC1=O)CN(C1CCOCC1)CCN2C (configuration not stated),-10.9
